SMILES strings stand for the structures. Values joined by “and” are separate entries in the source; they are usually repeats but may differ in a detail not shown here. Equal entries are not always repeated. The campaign covered roughly 360,000 compounds. About 11,000 (3.1%) were called active. A call without a number means that no potency is given here. About 4% were inconclusive and are not listed. The call rests on the fitted dose curve; in most records, active means well fitted inhibition curve with a large enough effect; inconclusive means small, poorly fitted or top-dose-only effect; inactive means no such curve, though single readings can be large or run the other way. Many of the other results were omitted from the sample, so actives are more common in it than they were.

The text below walks through data of PubChem BioAssay AID485364 (National Center for Advancing Translational Sciences (NCATS), 2010).
Potency means the concentration at half of the fitted maximal effect.

In this assay the target is Schistosoma mansoni thioredoxin glutathione reductase (TGR) (UniProt Q962Y6). Nature of the assay: qHTS Assay for the Inhibitors of Schistosoma Mansoni Peroxiredoxins. Further: nearly all actives have a fitted effect of over 60% in size. As to conditions: purified TGR, DTNB reduction, TNB absorbance 405 nm; series mostly up to 114 µM. The procedure, abridged:
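First, TGR (20 nM dispensed) and NADPH were mixed with compound. Second, a 15 min room-temperature incubation followed. Third, further NADPH and then DTNB were added to start the reaction. Finally, TNB absorbance was monitored kinetically.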
(In general: Quantitative high-throughput screening tests each substance at several concentrations.)
`COc1ccc(C2=NC(c3ccncc3)=Nc3ccc(Br)cc3N2)cc1`: the Potency entry was “inactive”. As for `CCOc1cccc2c1N[C@@H](c1ccc(C(=O)O)cc1)[C@H]1CC=C[C@@H]21`, the Potency is 7.08 µM (active). As to `Cc1c(Cl)cnc(NC(=O)COC(=O)c2ccc(S(=O)(=O)NCc3ccco3)cc2)c1Cl`, the Potency was 28.2 µM (active).

Turning to `C/C(=N/NC(=O)CC(=O)N/N=C(\C)c1ccc([N+](=O)[O-])cc1)c1ccc([N+](=O)[O-])cc1`, the Potency entry was “inactive”. Regarding `Cc1cccc(N2CCN(C(=O)CCSCc3ccccc3F)CC2)c1C`, the Potency entry was “inactive”. On to `Cn1c(NN)nc2sc3c(c2c1=O)CCC3`, for which the Potency result was “inactive”. As to `COc1ccc2c(C(=O)c3ccc(C)cc3)n(CCC(N)=O)[n+]([O-])c2c1`, the Potency result was “inactive”. Turning to `COc1ccc(NC(=O)C(=O)NCc2ccco2)cc1`, the Potency entry was “inactive”. As to `Cc1[nH]c2ccccc2c1C(c1ccccc1)c1cccs1` (centres undefined), the Potency result is “inactive”.

For `O=C(CSc1nnc(-c2cccnc2)n1CCc1ccccc1)NCc1ccccc1`, the Potency entry is “inactive”. As to `CNC(=O)c1c(NC(NC(=O)c2ccco2)C(=O)c2ccc(Cl)cc2)sc2c1CCCC2` (centres undefined), the Potency was 25.1 µM (active). The entry for `Nn1c(SCC(=O)Nc2nccs2)nnc1-c1ccco1` is “inactive”. `CCC(=O)N1CCc2cc(S(=O)(=O)NC(C(=O)NCCc3ccc(C)cc3)C(C)C)ccc21` (centres undefined): the Potency entry was “inactive”. Consider `COc1cc2c(cc1OC)C(COc1ccc(F)cc1)N(C(=O)c1ccccc1F)CC2` (centres undefined), for which the Potency entry was “inactive”. For `C/C(=N\Nc1ncc(Cl)cc1Cl)c1ccc(S(=O)(=O)NCc2ccco2)cc1`, the Potency entry was “inactive”.

`CCS(=O)(=O)c1ncc(N(Cc2ccc(F)cc2)Cc2ccco2)c(C(=O)Nc2cc(C)ccc2C)n1`: the Potency result is “inactive”. As to `COc1cc(OC)c(C2C=C(C(=O)O)Nc3ncnn32)cc1OC` (centres undefined), the Potency result was “inactive”. With `Cc1ccc2nc(COc3cccc(NC(=O)c4ccccc4Cl)c3)cc(=O)n2c1`, the Potency entry was “inactive”. With `COc1cccc(CNCCSc2nnnn2C)c1OCc1ccccc1Cl`, the Potency entry was “inactive”. On to `O=C(O)CCC(=O)N(Cc1ccco1)c1nc(-c2ccccc2)cs1`, for which the Potency was 44.7 µM (active). Take `Cc1ccc(CCNC(=O)c2ccc(CS(=O)(=O)Cc3cccc(C)c3)o2)cc1`: the Potency result is “inactive”.

On to `COc1ccc(S(=O)(=O)NCC(c2ccc(N(C)C)cc2)N2CCc3ccccc32)cc1OC` (centres undefined), for which the Potency entry is “inactive”. Consider `Cc1cc(C)c(OCC(=O)N/N=C/c2ccco2)c(C)c1`, for which the Potency entry is “inactive”. As to `CCOC(=O)c1c(NC(=O)CSc2nnc(CN3CCOCC3)n2C)sc2c1CCCC2`, the Potency entry was “inactive”. As to `O=C(Nc1nc2ccc(F)cc2s1)c1nc(SCc2ccccc2F)ncc1Cl`, the Potency entry is “inactive”. To `Cc1ccc2nc(NC(=O)c3nc(SCc4ccccc4F)ncc3Cl)sc2c1` belongs “inactive”. Turning to `COc1cccc(C(=O)NC2(C(F)(F)F)C(=O)Nc3c2c(=O)[nH]c(=O)n3-c2ccc(C)cc2)c1` (centres undefined), the Potency result was “inactive”. Consider `CCOC(=O)c1ccc(NC(=O)c2nc(SCc3ccc(F)cc3)ncc2Cl)cc1`, for which the Potency result was “inactive”. `O=C(c1ccc2c(c1)N(Cc1ccccc1)C(=O)c1ccccc1S2(=O)=O)N1CCCC1`: the Potency result was “inactive”. In the case of `COc1cc(Cl)c(C)cc1NC(=O)CSc1nnc(-c2ccco2)n1CC(C)C`, the Potency is 25.1 µM (active). Take `O=S(=O)(c1ccc(SCc2ccccc2)nc1)N1CCCCCC1`: the Potency entry is “inactive”.

For `Cc1ccc(NC(=O)c2cccnc2C(=O)Nc2ccc(C)cc2)cc1`, the Potency entry was “inactive”. Regarding `COc1ccc(N2CCN(S(=O)(=O)CCNC(=O)C(c3ccccc3)c3ccccc3)CC2)cc1`, the Potency result was “inactive”.

On to `Cc1cc(C(=O)NNC(=S)Nc2ccccc2C)cs1`, for which the Potency entry is “inactive”. Regarding `Cc1ccc(C)c(CNC(=O)c2cc3ccccn3n2)c1`, the Potency entry was “inactive”. To `Cc1ccc(C)c(-n2c(SCC(=O)O)nc3sc4c(c3c2=O)CCCC4)c1` belongs “inactive”; to `COc1ccc(NC(=O)/C(Cl)=C(/Cl)S(=O)Cc2ccc(C)cc2)cn1` (centres undefined), “inactive”; to `Cc1ccc(C(=O)Cn2cc([N+](=O)[O-])nc2C)cc1`, “inactive”. Regarding `COc1ccc(NC(=O)CSc2nccn2Cc2ccc3c(c2)OCO3)cc1`, the Potency entry was “inactive”. In the case of `COC(=O)c1cc(NC(=O)CN2CCC(C(N)=O)(N3CCCCC3)CC2)cc(C(=O)OC)c1`, the Potency result is “inactive”. Regarding `Cn1c(SCC(=O)Nc2nccs2)nnc1-c1cccnc1`, the Potency result was “inactive”. `O=C(Nc1ccccc1)/C(=C\c1ccco1)NC(=O)c1ccco1`: the Potency was 10 µM (active). Take `Cc1cc(C)nc(SCc2nnc(SCC(=O)Nc3ncc(C)s3)n2Cc2ccco2)n1`: the Potency entry was “inactive”. To `CCOc1ccc(C(C)=O)cc1COC(=O)CN1C(=O)NC2(CCCC2)C1=O` belongs 10 µM (active); to `O=C(CSc1nnc(-c2cccs2)n1Cc1ccco1)c1ccc2c(c1)OCO2`, “inactive”. As for `CC(=O)Nc1ccc(CN2CCN(Cc3ccc(F)c(F)c3)C(CCO)C2)cc1` (centres undefined), the Potency was 20 µM (active). As to `O=C(Cc1ccccc1)NNC1CC(=O)N(c2ccc(Br)cc2)C1=O` (centres undefined), the Potency result was “inactive”. Regarding `C#CCNC(=O)C1=C[C@@H](c2ccccc2)[C@H](CCCO)[C@@H](OCC)O1`, the Potency is 35.5 µM (active).

Turning to `CCOC(=O)c1ccc(NC(=O)CC2C(=O)N(c3ccccc3)C(=O)N2Cc2cccs2)cc1` (centres undefined), the Potency result is “inactive”. To `O=C(Nc1ccccc1)c1nnsc1S(=O)(=O)c1ccc(Cl)cc1` belongs 0.316 µM (active); to `C/C=C(/C)C(=O)Nc1cccc(C2=NOC3(C2)C[C@@H](C(N)=O)N(C(=O)C2(C)CC2)C3)c1` (some centres undefined), “inactive”; to `COc1ccc(C(=O)CC2C(=O)N(C)C(=O)N(C)C2=O)cc1`, 25.1 µM (active). For the compound `CCOc1ccc(NC(=O)c2cnn(-c3ccccc3)c2-n2cccc2)cc1`, the Potency result is “inactive”. Consider `Fc1ccccc1Oc1ncnc2c1oc1ccccc12`, for which the Potency result was “inactive”. Turning to `C#CC(CCN1CCCCC1)(OC)c1ccccc1` (centres undefined), the Potency result was “inactive”. To `COc1cccc(-c2nc(S(=O)(=O)c3ccc(C)cc3)c(NCc3ccccc3)o2)c1` belongs 44.7 µM (active); to `CCn1c(SCC(=O)Nc2cc(C)c(Cl)cc2OC)nnc1-c1ccco1`, “inactive”. The entry for `CS(=O)(=O)C1=NN2C(=N)/C(=C\c3ccc(OCCOc4ccccc4)cc3)C(=O)N=C2S1` is “inactive”.

Take `COC(=O)COc1cc(C)cc2oc(=O)c3c(c12)CCCC3`: the Potency entry was “inactive”. For the compound `CCS(=O)(=O)C1=NSC2=NC(=O)/C(=C\c3ccc(OS(=O)(=O)c4ccccc4)cc3)C(=N)N21`, the Potency entry was “inactive”. `CN(CC(=O)Nc1ccc(F)cc1)C(=O)c1ccc(-c2ccc(Cl)cc2)o1`: the Potency entry is “inactive”.

As to `CCOC(=O)c1cccc(NC(=O)C(Cc2ccccc2)NS(=O)(=O)c2cccc3nsnc23)c1` (centres undefined), the Potency result was “inactive”. As for `O=C(CSc1ncc(CO)n1Cc1ccc(Cl)cc1)NCc1ccc(F)cc1`, the Potency result is “inactive”. Consider `O=c1c2ccccc2n(Cc2cccc(Cl)c2)c(=O)n1Cc1ccccc1`, for which the Potency entry was “inactive”. To `CCCNC(=O)NCc1ccc(N2CCCC2=O)cc1` belongs “inactive”. Take `O=C1NC(=O)N(c2ccc(F)cc2)C(=O)/C1=C/c1ccc2c(c1)CCCN2Cc1ccccc1`: the Potency is 17.8 µM (active). As for `CCOc1ccc(C(C)=O)cc1COC(=O)CNC(=O)c1cccs1`, the Potency is 11.2 µM (active).

For `CCc1ccc(NC(=O)CSc2nnc(-c3cnccn3)n2Cc2ccco2)cc1`, the Potency is 39.8 µM (active). Regarding `COc1ccc(OCCC(=O)c2ccc(OC)cc2)cc1`, the Potency is 1.78 µM (active).

On to `O=C(C1CC1)N1CCc2cc(Br)cc(S(=O)(=O)N3CCN(c4ccccc4F)CC3)c21`, for which the Potency result is “inactive”. As for `C=CCNC(=O)CSc1nc2scc(-c3ccco3)c2c(=O)n1CC=C`, the Potency was 39.8 µM (active). To `C/C=C(\C)C(=O)N1CC2(CC(c3cccc(NC(=O)CCCCC)c3)=NO2)C[C@@H]1C(N)=O` (some centres undefined) belongs “inactive”; to `CCn1c(SCC(=O)Nc2cc(C)ccc2C)nnc1-c1cnccn1`, “inactive”; to `COc1ccc(OC)c(-n2nnc(-c3nc(-c4cc(OC)c(OC)c(OC)c4)no3)c2C)c1`, “inactive”. On to `CSc1ccc(CCNC(=O)c2cnn(-c3ccccc3)c2-n2cccc2)cc1`, for which the Potency result was “inactive”. In the case of `CCOC(=O)c1c(-c2ccccc2)oc2cc(Br)c(O)c(C=O)c12`, the Potency is 15.8 µM (active).

On to `CC1=C(C(=O)Nc2ccccc2Cl)C(c2cccs2)n2ncnc2N1` (centres undefined), for which the Potency entry is “inactive”. To `Cc1ccccc1NC(=S)NNC(=O)c1cccc(Br)c1` belongs “inactive”; to `COc1ccc(C(=O)NCCNc2ccc([N+](=O)[O-])cn2)cc1`, “inactive”; to `CCCCCCC(O)(CCN1CCCCC1)c1ccccc1` (centres undefined), “inactive”.

Turning to `CC1CCCN(S(=O)(=O)c2ccc(C(=O)Nc3nnc(-c4ccncc4)o3)cc2)C1` (centres undefined), the Potency result is “inactive”.

As to `O=S(=O)(c1ccc(Cl)cc1)c1nnn2c1nc(NC1CCCC1)c1sccc12`, the Potency result was “inactive”. `Cc1c(Cl)cccc1NC(=O)CSc1ccc(-c2cccnc2)nn1`: the Potency result is “inactive”. For the compound `CS(=O)(=O)n1nc(-c2ccccc2)nc1NCc1ccco1`, the Potency is 44.7 µM (active). Take `O=C(COC(=O)c1cnc(Cl)c(Cl)c1)NCc1ccco1`: the Potency result is “inactive”. On to `CC(C)(C)C(=O)CSc1ccc(S(=O)(=O)N2CCCC2)cn1`, for which the Potency entry was “inactive”. Take `Cc1ccc(CNC(=O)CCS(=O)(=O)c2ccc3c(c2)CC(C)N3C(=O)C2CC2)o1` (centres undefined): the Potency is 44.7 µM (active).

Consider `CCCN(C(=O)Cn1ncc2c([nH]c3ccc(C)cc32)c1=O)c1ccccc1C`, for which the Potency entry is “inactive”. `CCOC(=O)c1c(N)n(-c2cccc(C)c2C)c2nc3ccccc3nc12`: the Potency entry is “inactive”. Turning to `Cc1ccc(N2C(=O)C3C(c4ccccc4)(C2=O)C3(c2ccccc2)c2ccccc2)cc1` (centres undefined), the Potency entry is “inactive”. As to `O=C(CSc1nnc(-c2ccco2)n1CC1CCCO1)c1ccccc1` (centres undefined), the Potency is 25.1 µM (active).

Regarding `Cc1ccc(C)c(Oc2c(C(F)(F)F)oc3c(CN4CCN(C)CC4)c(O)ccc3c2=O)c1`, the Potency entry is “inactive”.

Consider `Cc1cc(Br)ccc1NC(=O)Cn1cnc2sc(C)c(S(=O)(=O)N3CCN(C)CC3)c2c1=O`, for which the Potency result was “inactive”.

For the compound `Cc1ccc(NS(=O)(=O)c2ccc(-c3ccc(=O)[nH]n3)o2)c(C)c1`, the Potency result is “inactive”. To `Cc1ccc(OCC(=O)OCc2cc(=O)n3nc(C4CC4)sc3n2)cc1` belongs “inactive”. The figure for `O=C(Cn1c[n+](CC(=O)c2ccc([N+](=O)[O-])cc2)cn1)c1ccc([N+](=O)[O-])cc1` is 10 µM (active) and 44.7 µM (active); for `Cc1c(Cl)cccc1NC(=O)c1noc2c1CCCC2` it is “inactive”; for `COc1cc(NS(=O)(=O)c2ccc(NC(=S)NC(=O)c3ccc(Br)cc3)cc2)ncn1` it is 17.8 µM (active).

For the compound `COc1ccccc1NC(=O)CSc1nnc(-c2ccoc2C)n1CCc1ccccc1`, the Potency result was “inactive”.
